Laboratory results reported in PubChem BioAssay (Tox21).
Values joined by “and” are separate entries in the source; they are usually repeats but may differ in a detail not shown here. Equal values may be shown once. Inconclusive results are not listed. Active and inactive are the calls of the source. The call rests on the fitted dose curve; in most records, active means well fitted curve in the direction sought with a large enough effect in the repeat runs; inconclusive means weak or mixed curves; inactive means no such curve, though single readings can be large; an effect the other way counts as inactive or inconclusive.

Experiments:
[1] = qHTS RealTime-Glo MT Cell Viability Assay in HEK293 cells - 16 hour (AID 1224872); further: nearly all actives have a fitted effect of over 50% in size; further: potency means the concentration at half of the fitted maximal effect; on activity change, negative = cytotoxicity: top concentration of the series differs between compounds
Summary of the method: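 Assay medium contained NanoLuc luciferase plus cell-permeant prosubstrate, added with HEK293 cells at 600 cells/well. After 5 h at 37 C/5% CO2 compounds were added; plates stayed at 37 C for 40 h with serial luminescence reads.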

[2] = qHTS RealTime-Glo MT Cell Viability Assay in HepG2 cells - 8 hour (AID 1224873); further: nearly all actives have a fitted effect of over 55% in size
Summary of the method: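 HepG2 cells (600/well) mixed with RealTime-Glo MT reagent, settled 5 h at 37 C/5% CO2 before compound addition. Nonlytic NanoLuc luminescence from viable-cell prosubstrate reduction read repeatedly during 40 h treatment at 37 C.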

[3] = qHTS RealTime-Glo MT Cell Viability Assay in HEK293 cells - 40 hour (AID 1224874); conditions: RealTime-Glo luminescence; max response: hits give low values; further: nearly all actives have a fitted effect of over 50% in size; further: potency means the concentration at half of the fitted maximal effect
Summary of the method: (§1)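 Kinetic, non-lysing viability readout. Seed HEK293 (600/well) with reagent, incubate 5 h at 37 C/5% CO2, pin 23 nL compound in DMSO, incubate at 37 C, read luminescence at 0, 8, 16, 24, 32, 40 h.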

[4] = A CellTox Green Cytotoxicity Assay to monitor cytotoxicity in HEK293 cells - 24 hour (AID 1224875); further: nearly all actives have a fitted effect of over 45% in size; further: potency means the concentration at half of the fitted maximal effect; on activity change: series mostly up to about 77 µM
Summary of the method: (§2)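 Real-time, in one plate: 600 HEK293 cells/well with dead-cell DNA dye, pinned compound after 5 h, 37 C incubation over 40 h; viable cells give no appreciable fluorescence.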

[5] = A CellTox Green Cytotoxicity Assay to monitor cytotoxicity in HepG2 cells - 16 hour (AID 1224876); further: nearly all actives have a fitted effect of over 45% in size; further: potency means the concentration at half of the fitted maximal effect
Summary of the method: (§3)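 Cytotoxicity was tracked as dead-cell DNA fluorescence in HepG2 cells treated with test compounds at 37 C; each time-point value comes from one kinetic series spanning 0, 8, 16, 24, 32 and 40 h.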

[6] = qHTS RealTime-Glo MT Cell Viability Assay in HepG2 cells - 32 hour (AID 1224877); further: nearly all actives have a fitted effect of over 55% in size; further: potency means the concentration at half of the fitted maximal effect
Summary of the method: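 qHTS, HepG2, 600 cells/well, RealTime-Glo (NanoLuc + prosubstrate) added with cells; 5 h preincubation; DMSO compound addition; 37 C; luminescence at 0/8/16/24/32/40 h.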

[7] = A CellTox Green Cytotoxicity Assay to monitor cytotoxicity in HepG2 cells - 24 hour (AID 1224878); further: nearly all actives have a fitted effect of over 45% in size; further: potency means the concentration at half of the fitted maximal effect
Summary of the method: as §3

[8] = A CellTox Green Cytotoxicity Assay to monitor cytotoxicity in HepG2 cells - 40 hour (AID 1224879); further: nearly all actives have a fitted effect of over 40% in size; further: potency means the concentration at half of the fitted maximal effect
Summary of the method: as §3

[9] = qHTS RealTime-Glo MT Cell Viability Assay in HEK293 cells - 0 hour (AID 1224880); further: top concentration of the series differs between compounds; nearly all actives have a fitted effect of over 45% in size
Summary of the method: as §1

[10] = A CellTox Green Cytotoxicity Assay to monitor cytotoxicity in HEK293 cells - 32 hour (AID 1224881); further: nearly all actives have a fitted effect of over 40% in size; further: potency means the concentration at half of the fitted maximal effect
Summary of the method: as §2
On the % scale 0 is the no-effect control and ±100 the full control effect.

CCN1C(=O)c2ccccc2C1Nc1ccc(OCCN2CCCCC2)cc1 (stereo not given)
active: Potency [1] 4.77 µM | Potency [3] 4.77 µM
inactive: Potency [2] | Potency [4] | Potency [5] | Potency [6] | Potency [7] | Potency [8] | Potency [9] | Potency [10]

O=C1CCCCCCCCCCCCCCCO1
active: Potency [4] 24.5 µM | Potency [5] 43.6 µM | Potency [7] 43.6 µM | Potency [8] 43.6 µM | Potency [10] 24.5 µM
inactive: Potency [1] | Potency [2] | max response [3] 4% | Potency [6] | Potency [9]

O=C(O)Cc1ccccc1Nc1c(Cl)cccc1Cl
inactive: Potency [1] | Potency [2] | max response [3] 15.1% and 6.54% | Potency [4] | Potency [5] | Potency [6] | Potency [7] | Potency [8] | Potency [9] | Potency [10]

O=S(=O)(O)c1ccccc1/C=C/c1ccc(-c2ccc(/C=C/c3ccccc3S(=O)(=O)O)cc2)cc1
inactive: Potency [1] | Potency [2] | max response [3] 3.02% | Potency [4] | Potency [5] | Potency [6] | Potency [7] | Potency [8] | Potency [9] | Potency [10]

Nc1ccc(Oc2ccc(Cl)cc2)cc1
active: Potency [1] 21.4 µM | Potency [3] 21.4 µM
inactive: Potency [2] | Potency [4] | Potency [5] | Potency [6] | Potency [7] | Potency [8] | Potency [9] | Potency [10]

Cc1ccc(N/N=c2\c(=O)cc/c(=N\Nc3ccc(S(=O)(=O)O)cc3)c2=O)c(C)c1
inactive: Potency [1] | Potency [2] | max response [3] 1.45% | Potency [4] | Potency [5] | Potency [6] | Potency [7] | Potency [8] | Potency [9] | Potency [10]

CCC(=O)OC(=O)CC
inactive: Potency [1] | Potency [2] | max response [3] 0.495% | Potency [4] | Potency [5] | Potency [6] | Potency [7] | Potency [8] | Potency [9] | Potency [10]

CC(=O)CC(=O)Nc1ccc(S(=O)(=O)O)cc1
inactive: Potency [1] | Potency [2] | max response [3] 0.915% | Potency [4] | Potency [5] | Potency [6] | Potency [7] | Potency [8] | Potency [9] | Potency [10]

CC(CO)Oc1ccccc1 (stereo not given)
inactive: Potency [1] | Potency [2] | max response [3] -11% | Potency [4] | Potency [5] | Potency [6] | Potency [7] | Potency [8] | Potency [9] | Potency [10]

Nc1nc(-c2ccccc2)cs1
inactive: Potency [1] | Potency [2] | max response [3] -6.02% | Potency [4] | Potency [5] | Potency [6] | Potency [7] | Potency [8] | Potency [9] | Potency [10]

CC(C)CCOC(=O)/C=C/c1ccccc1
inactive: Potency [1] | Potency [2] | max response [3] -4.61% | Potency [4] | Potency [5] | Potency [6] | Potency [7] | Potency [8] | Potency [9] | Potency [10]

O=C(O)c1cc(-c2ccc(F)cc2F)ccc1O
inactive: Potency [1] | Potency [2] | max response [3] -1.84% | Potency [4] | Potency [5] | Potency [6] | Potency [7] | Potency [8] | Potency [9] | Potency [10]

O=C1C(c2[nH]c3ccc(S(=O)(=O)O)cc3c2O)=Nc2ccc(S(=O)(=O)O)cc21
inactive: Potency [1] | Potency [2] | max response [3] 10.2% | Potency [4] | Potency [5] | Potency [6] | Potency [7] | Potency [8] | Potency [9] | Potency [10]

O[C@@H]([C@H](O)[C@H](O)CBr)[C@H](O)CBr
inactive: Potency [1] | Potency [2] | max response [3] 2.46% | Potency [4] | Potency [5] | Potency [6] | Potency [7] | Potency [8] | Potency [9] | Potency [10]

C=C(C)c1cccc(C(=C)C)c1
inactive: Potency [1] | Potency [2] | max response [3] -0.359% | Potency [4] | Potency [5] | Potency [6] | Potency [7] | Potency [8] | Potency [9] | Potency [10]

OC[C@@H](O)[C@@H](O)CO
inactive: Potency [1] | Potency [2] | max response [3] 7.59% | Potency [4] | Potency [5] | Potency [6] | Potency [7] | Potency [8] | Potency [9] | Potency [10]

CN(C)Cc1cc(C(C)(C)C)c(O)c(C(C)(C)C)c1
inactive: Potency [1] | Potency [2] | max response [3] -1.74% | Potency [4] | Potency [5] | Potency [6] | Potency [7] | Potency [8] | Potency [9] | Potency [10]

CCC(COC(=O)CCS)(COC(=O)CCS)COC(=O)CCS
inactive: Potency [1] | Potency [2] | max response [3] 0.669% | Potency [4] | Potency [5] | Potency [6] | Potency [7] | Potency [8] | Potency [9] | Potency [10]

O=C(O)O
inactive: activity change, negative = cytotoxicity [1] 1.92% [at 6.97 µM] | viability change, negative = cytotoxic [2] -4.4% [at 6.97 µM] | max response [3] -2.54% | activity change [4] 5.15% [at 6.97 µM, hits give high values] | cytotoxicity increase [5] -0.218% [at 6.97 µM] | activity change, negative = cytotoxic [6] 7.61% [at 6.97 µM] | cytotoxicity [7] -2.66% [at 6.97 µM] | cytotoxicity increase [8] -9.85% [at 6.97 µM] | activity change, negative = cytotoxicity [9] 3.17% [at 6.97 µM] | cytotoxicity increase [10] -1.24% [at 6.97 µM]

NC(=S)NC(N)=S
inactive: Potency [1] | Potency [2] | max response [3] -1.4% | Potency [4] | Potency [5] | Potency [6] | Potency [7] | Potency [8] | Potency [9] | Potency [10]

CC(C)OC(=O)C(O)(CC(=O)O)CC(=O)O
inactive: Potency [1] | Potency [2] | max response [3] 1.68% | Potency [4] | Potency [5] | Potency [6] | Potency [7] | Potency [8] | Potency [9] | Potency [10]

Cc1cccc(C(=O)O)c1O
inactive: Potency [1] | Potency [2] | max response [3] 6.77% | Potency [4] | Potency [5] | Potency [6] | Potency [7] | Potency [8] | Potency [9] | Potency [10]

Clc1ccnc(Cl)n1
inactive: Potency [1] | Potency [2] | max response [3] 11.8% | Potency [4] | Potency [5] | Potency [6] | Potency [7] | Potency [8] | Potency [9] | Potency [10]

CC(CCc1ccccc1)NCC(O)c1ccc(O)c(C(N)=O)c1 (stereo not given)
inactive: Potency [1] | Potency [2] | max response [3] 0.74% | Potency [4] | Potency [5] | Potency [6] | Potency [7] | Potency [8] | Potency [9] | Potency [10]

Cc1c(C)c2c(c(C)c1OC(=O)c1cccnc1)CC[C@@](C)(CCC[C@H](C)CCC[C@H](C)CCCC(C)C)O2
inactive: Potency [1] | Potency [2] | max response [3] -1.07% | Potency [4] | Potency [5] | Potency [6] | Potency [7] | Potency [8] | Potency [9] | Potency [10]

COC(C)=O
inactive: Potency [1] | Potency [2] | max response [3] -13.9% | Potency [4] | Potency [5] | Potency [6] | Potency [7] | Potency [8] | Potency [9] | Potency [10]

C[C@H]1NCc2cc(-c3ccc4c(=O)c(C(=O)O)cn(C5CC5)c4c3OC(F)F)ccc21
inactive: activity change, negative = cytotoxicity [1] -1.72% [at 15.8 µM] | viability change, negative = cytotoxic [2] -17% [at 15.8 µM] | max response [3] -6.6% | activity change [4] -2.55% [at 15.8 µM, hits give high values] | cytotoxicity increase [5] 1.43% [at 15.8 µM] | activity change, negative = cytotoxic [6] -0.83% [at 15.8 µM] | cytotoxicity [7] 1.74% [at 15.8 µM] | cytotoxicity increase [8] 1.86% [at 15.8 µM] | activity change, negative = cytotoxicity [9] -10.2% [at 15.8 µM] | cytotoxicity increase [10] -2.38% [at 15.8 µM]

O=C(O)c1ccc2cc(C(=O)O)ccc2c1
inactive: Potency [1] | Potency [2] | max response [3] 7.36% | Potency [4] | Potency [5] | Potency [6] | Potency [7] | Potency [8] | Potency [9] | Potency [10]

CCCCC(CC)COC(=O)CCCCC(=O)OCc1ccccc1 (stereo not given)
inactive: Potency [1] | Potency [2] | max response [3] -2.79% | Potency [4] | Potency [5] | Potency [6] | Potency [7] | Potency [8] | Potency [9] | Potency [10]

COC(=O)c1ccccc1C
inactive: Potency [1] | Potency [2] | max response [3] -4.12% | Potency [4] | Potency [5] | Potency [6] | Potency [7] | Potency [8] | Potency [9] | Potency [10]

CCCCOC(=O)CO
inactive: Potency [1] | Potency [2] | max response [3] -0.491% | Potency [4] | Potency [5] | Potency [6] | Potency [7] | Potency [8] | Potency [9] | Potency [10]

CCCNCCC
inactive: Potency [1] | Potency [2] | max response [3] -5.51% | Potency [4] | Potency [5] | Potency [6] | Potency [7] | Potency [8] | Potency [9] | Potency [10]

CCCC1CCC(=O)CC1
inactive: Potency [1] | Potency [2] | max response [3] 11.1% | Potency [4] | Potency [5] | Potency [6] | Potency [7] | Potency [8] | Potency [9] | Potency [10]

OC/C=C/CO
inactive: Potency [1] | Potency [2] | max response [3] 0.626% | Potency [4] | Potency [5] | Potency [6] | Potency [7] | Potency [8] | Potency [9] | Potency [10]

O=C(Oc1ccccc1)Oc1ccccc1
active: Potency [6] 48.8 µM
inactive: Potency [1] | Potency [2] | max response [3] -21% | Potency [4] | Potency [5] | Potency [7] | Potency [8] | Potency [9] | Potency [10]

CC(=O)Oc1cc2c(s1)CCN(C(C(=O)C1CC1)c1ccccc1F)C2 (stereo not given)
inactive: Potency [1] | Potency [2] | max response [3] -4.77% | Potency [4] | Potency [5] | Potency [6] | Potency [7] | Potency [8] | Potency [9] | Potency [10]
